Several values for one entry are separate records, joined by “and”; a condition that tells them apart may be missing. Equal entries are not always repeated. The whole screen tested about 5,500 compounds, of which about 2,000 (36%) were called active. Inconclusive results (about 18%) are left out. Rule as the data show it: active = normalized growth mostly below about 0.91 (no sharp cut-off); inconclusive = no clear call, values can overlap the other calls; inactive = mostly above about 0.92. The list shows a part of the results. Some structures have more than one record in an assay (separate samples or runs), and their calls can disagree.
Assay: chemical genetic growth profiling, strain panel (AID 1159580);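 also: tested at 20 µM; growth read once vehicle control cultures reached saturation at 30 °C; 1 = growth at the plate median or of vehicle wells; lower values mean less growth of the strain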
Details: growth OD

Measured: normalized growth

CCCCCCCCCCCCCCCCCC(=O)OC(CC(=O)O)C[N+](C)(C)C (stereo not drawn)
inactive: S. cerevisiae deletion strains, locus YBR229C, strain ROT2, stronger effect = lower value 1.03 | S. cerevisiae deletion strains, locus YCL061C, strain MRC1 (second series), stronger effect = lower value 0.991 | S. cerevisiae deletion strains, locus YDR363W, strain ESC2, stronger effect = lower value 0.985 | S. cerevisiae deletion strains, locus YER002W, strain NOP16, stronger effect = lower value 1.01 | S. cerevisiae deletion strains, locus YJL134W, strain LCB3, stronger effect = lower value 1.01 | S. cerevisiae deletion strains, locus YJL168C, strain set2, stronger effect = lower value 0.956 | S. cerevisiae deletion strains, locus YKL068W, stronger effect = lower value 1 | S. cerevisiae deletion strains, locus YLR039C, strain RIC1, stronger effect = lower value 1.1 | S. cerevisiae deletion strains, locus YLR262C, strain YPT6, stronger effect = lower value 1.09 | S. cerevisiae deletion strains, locus YNR052C, strain pop2, stronger effect = lower value 0.961 | S. cerevisiae deletion strains, locus YOR061W, strain CKA2, stronger effect = lower value 0.949 | S. cerevisiae deletion strains, locus YOR069W, strain VPS5, stronger effect = lower value 1 | S. cerevisiae deletion strains, locus YPR141C, strain kar3, stronger effect = lower value 1.05
0.96 (inactive) and 0.778 (active): S. cerevisiae deletion strains, locus YPL241C, strain CIN2, stronger effect = lower value
1 (inactive) and 0.232 (active): S. cerevisiae deletion strains, locus YMR263W, strain SAP30, stronger effect = lower value
active: S. cerevisiae deletion strains, locus YAL013W, strain DEP1, stronger effect = lower value 0.117 | S. cerevisiae deletion strains, locus YAL040C, strain CLN3, stronger effect = lower value 0.47 | S. cerevisiae deletion strains, locus YBR021W, strain FUR4, stronger effect = lower value 0.0953 | S. cerevisiae deletion strains, locus YCL029C, strain bik1, stronger effect = lower value 0.316 | S. cerevisiae deletion strains, locus YDL035C, strain GPR1, stronger effect = lower value 0.283 | S. cerevisiae deletion strains, locus YDL074C, strain BRE1, stronger effect = lower value 0.238 | S. cerevisiae deletion strains, locus YDL101C, strain DUN1, stronger effect = lower value 0.374 | S. cerevisiae deletion strains, locus YDL134C, strain PPH21, stronger effect = lower value 0.142 | S. cerevisiae deletion strains, locus YDL185W, strain tfp1, stronger effect = lower value 0.0578 | S. cerevisiae deletion strains, locus YDL192W, strain arf1, stronger effect = lower value 0.917 | S. cerevisiae deletion strains, locus YDR101C, strain arx1, stronger effect = lower value 0.679 | S. cerevisiae deletion strains, locus YDR150W, strain NUM1, stronger effect = lower value 0.583 | S. cerevisiae deletion strains, locus YDR162C, strain NBP2, stronger effect = lower value 0.0806 | S. cerevisiae deletion strains, locus YDR318W, strain mcm21, stronger effect = lower value 0.348 | S. cerevisiae deletion strains, locus YDR388W, stronger effect = lower value 0.0585 | S. cerevisiae deletion strains, locus YDR502C, strain sam2, stronger effect = lower value 0.619 | S. cerevisiae deletion strains, locus YEL061C, strain CIN8, stronger effect = lower value 0.44 | S. cerevisiae deletion strains, locus YER110C, stronger effect = lower value 0.156 | S. cerevisiae deletion strains, locus YER155C, strain BEM2, stronger effect = lower value 0.274 | S. cerevisiae deletion strains, locus YER167W, strain BCK2, stronger effect = lower value 0.214 | S. cerevisiae deletion strains, locus YGL078C, strain dbp3, stronger effect = lower value 0.62 | S. cerevisiae deletion strains, locus YGL086W, strain mad1, stronger effect = lower value 0.23 | S. cerevisiae deletion strains, locus YGL248W, strain PDE1, stronger effect = lower value 0.153 | S. cerevisiae deletion strains, locus YGR135W, strain pre9, stronger effect = lower value 0.185 | S. cerevisiae deletion strains, locus YGR229C, strain SMI1, stronger effect = lower value 0.797 and 0.0756 | S. cerevisiae deletion strains, locus YGR252W, strain gcn5, stronger effect = lower value 0.155 | S. cerevisiae deletion strains, locus YHR030C, strain SLT2, stronger effect = lower value 0.109 | S. cerevisiae deletion strains, locus YHR079C, strain IRE1 (second series), stronger effect = lower value 0.585 | S. cerevisiae deletion strains, locus YHR094C, strain hxt1, stronger effect = lower value 0.608 | S. cerevisiae deletion strains, locus YHR129C, strain ARP1, stronger effect = lower value 0.637 | S. cerevisiae deletion strains, locus YHR200W, strain rpn10, stronger effect = lower value 0.871 | S. cerevisiae deletion strains, locus YIL066C, strain RNR3, stronger effect = lower value 0.0537 | S. cerevisiae deletion strains, locus YIL073C, strain SPO22, stronger effect = lower value 0.108 | S. cerevisiae deletion strains, locus YIL125W, strain kgd1, stronger effect = lower value 0.59 | S. cerevisiae deletion strains, locus YIR030C, strain dcg1, stronger effect = lower value 0.587 | S. cerevisiae deletion strains, locus YJL095W, strain BCK1, stronger effect = lower value 0.0851 | S. cerevisiae deletion strains, locus YJL187C, strain SWE1 (second series), stronger effect = lower value 0.571 | S. cerevisiae deletion strains, locus YJR043C, strain POL32, stronger effect = lower value 0.567 | S. cerevisiae deletion strains, locus YJR075W, strain HOC1, stronger effect = lower value 0.146 | S. cerevisiae deletion strains, locus YKL009W, strain mrt4, stronger effect = lower value 0.504 | S. cerevisiae deletion strains, locus YKL085W, strain MDH1 (second series), stronger effect = lower value 0.56 | S. cerevisiae deletion strains, locus YKL085W, strain MDH1, stronger effect = lower value 0.56 | S. cerevisiae deletion strains, locus YKL190W, strain CNB1, stronger effect = lower value 0.0864 | S. cerevisiae deletion strains, locus YKR001C, strain vps1, stronger effect = lower value 0.89 | S. cerevisiae deletion strains, locus YLR058C, strain SHM2, stronger effect = lower value 0.598 | S. cerevisiae deletion strains, locus YLR102C, strain apc9, stronger effect = lower value 0.848 | S. cerevisiae deletion strains, locus YLR268W, strain sec22, stronger effect = lower value 0.168 | S. cerevisiae deletion strains, locus YLR330W, strain CHS5, stronger effect = lower value 0.0585 | S. cerevisiae deletion strains, locus YLR342W, strain FKS1 (second series), stronger effect = lower value 0.102 | S. cerevisiae deletion strains, locus YLR371W, strain rom2, stronger effect = lower value 0.9 | S. cerevisiae deletion strains, locus YLR418C, strain cdc73, stronger effect = lower value 0.101 | S. cerevisiae deletion strains, locus YML016C, strain PPZ1, stronger effect = lower value 0.229 | S. cerevisiae deletion strains, locus YML032C, strain rad52, stronger effect = lower value 0.499 | S. cerevisiae deletion strains, locus YML124C, strain tub3, stronger effect = lower value 0.88 | S. cerevisiae deletion strains, locus YMR078C, strain ctf18, stronger effect = lower value 0.392 | S. cerevisiae deletion strains, locus YMR223W, strain ubp8, stronger effect = lower value 0.406 | S. cerevisiae deletion strains, locus YNL067W, strain RPL9B, stronger effect = lower value 0.698 | S. cerevisiae deletion strains, locus YNL128W, strain TEP1, stronger effect = lower value 0.752 | S. cerevisiae deletion strains, locus YNL153C, strain GIM3, stronger effect = lower value 0.281 | S. cerevisiae deletion strains, locus YNL175C, strain NOP13, stronger effect = lower value 0.249 | S. cerevisiae deletion strains, locus YNL197C, strain WHI3, stronger effect = lower value 0.736 | S. cerevisiae deletion strains, locus YNL224C, strain SQS1, stronger effect = lower value 0.391 | S. cerevisiae deletion strains, locus YNL233W, strain BNI4, stronger effect = lower value 0.136 | S. cerevisiae deletion strains, locus YNL250W, strain rad50, stronger effect = lower value 0.69 | S. cerevisiae deletion strains, locus YNL271C, strain bni1, stronger effect = lower value 0.736 | S. cerevisiae deletion strains, locus YNL298W, strain CLA4, stronger effect = lower value 0.192 | S. cerevisiae deletion strains, locus YNL307C, strain MCK1, stronger effect = lower value 0.0704 | S. cerevisiae deletion strains, locus YOL006C, strain TOP1, stronger effect = lower value 0.101 | S. cerevisiae deletion strains, locus YOL147C, strain pex11, stronger effect = lower value 0.118 | S. cerevisiae deletion strains, locus YOR083W, strain WHI5 (second series), stronger effect = lower value 0.102 | S. cerevisiae deletion strains, locus YOR136W, strain idh2, stronger effect = lower value 0.773 | S. cerevisiae deletion strains, locus YOR144C, strain elg1, stronger effect = lower value 0.569 | S. cerevisiae deletion strains, locus YOR184W, strain ser1, stronger effect = lower value 0.0857 | S. cerevisiae deletion strains, locus YOR316C, strain cot1, stronger effect = lower value 0.582 | S. cerevisiae deletion strains, locus YPR119W, strain clb2, stronger effect = lower value 0.796 | S. cerevisiae deletion strains, locus YPR163C, strain tif3, stronger effect = lower value 0.0804 | S. cerevisiae deletion strains, locus YPR167C, strain met16, stronger effect = lower value 0.587 | S. cerevisiae deletion strains, strain wtn01, stronger effect = lower value 0.303 | S. cerevisiae strains, strain wild type, stronger effect = lower value 0.51
0.976 (inactive) and 0.122 (active): S. cerevisiae deletion strains, locus YGR078C, strain PAC10, stronger effect = lower value
0.983 (inactive) and 0.182 (active): S. cerevisiae deletion strains, locus YNL322C, strain KRE1, stronger effect = lower value
1.03 (inactive) and 0.297 (active): S. cerevisiae deletion strains, locus YMR307W, strain GAS1, stronger effect = lower value
0.892 (inactive) and 0.209 (active): S. cerevisiae deletion strains, locus YPL055C, strain LGE1, stronger effect = lower value

Reference: PubChem BioAssay AID1159580 (chemical genetic matrix, 2015)
